Reference: the supplement of paper PMC6607015
Structures can show the parent of a compound that is named as a salt.

How the values were obtained:
Conditions in all cases: compound concentration in added solution (µM; 5 µl added to 20 µl cells): 10; 18 h
A431 [1] = assay: LBPA endosome anti-LBPA integrated intensity (sum per cell), Z-score; higher = more LBPA staining
Outline: (§1)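 Z-scores normalised in AcuityXpress are given for per-cell integrated LBPA or filipin intensity, measured whole-cell or within LBPA endosomes by MetaXpress segmentation. Cells (HeLa MZ or A431, 3,500 per well in 20 µl) were seeded onto 5 µl of 10 µM compound solution in duplicate 384-well imaging plates and fixed in 4% PFA after 18 h.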

HeLa MZ [2] = assay: as above
Outline: as §1

A431 [3] = assay: whole-cell filipin (free cholesterol) integrated intensity, Z-score; higher = more cholesterol staining
Outline: as §1

HeLa MZ [4] = assay: as above
Outline: as §1

A431 [5] = assay: filipin (cholesterol) integrated intensity within LBPA endosomes, Z-score; higher = more cholesterol in LBPA endosomes
Outline: as §1

HeLa MZ [6] = assay: as above
Outline: as §1

Structure (SMILES)	LBPA endosome anti-LBPA integrated intensity (z-score) (A431 [1])	LBPA endosome anti-LBPA integrated intensity (z-score) (HeLa MZ [2])	whole-cell filipin (z-score) (A431 [3])	whole-cell filipin (z-score) (HeLa MZ [4])	filipin (z-score) (A431 [5])	filipin (z-score) (HeLa MZ [6])
C[C@H]1NC(=O)NC1=O [Methylhydantoin-5-(D)]	-0.487	-0.363	-0.289	-0.267	-0.458	-0.381
Clc1ccccc1C(c1ccccc1)(c1ccccc1)n1ccnc1 [Clotrimazole]	-0.44	0.655	-0.0982	0.216	-0.276	-0.063
Cc1nnc(NS(=O)(=O)c2ccc(N)cc2)s1 [Sulfamethizole]	-0.497	-0.619	-0.626	-0.62	-0.469	-0.463
CC[N+](C)(C)Cc1ccccc1Br [Bretylium tosylate]	-0.568	-0.254	-0.37	-0.522	-0.5	-0.561
Cc1cc(C(C)(C)C)c(O)c(C)c1CC1=NCCN1 [Oxymetazoline hydrochloride]	-0.605	0.256	-0.84	-0.57	-0.491	-0.228
CC(=O)CC(c1ccc([N+](=O)[O-])cc1)c1c(O)c2ccccc2oc1=O (centres undefined) [Acenocoumarol]	-0.507	-0.33	-0.704	-0.387	-0.49	-0.482
O=C(O[C@@H]1C[C@@H]2C[C@H]3C[C@H](C1)N2CC3=O)c1c[nH]c2ccccc12 [Dolasetron mesilate]	-0.534	-0.27	-0.669	0.0841	-0.498	-0.224
N[C@H]1CONC1=O [(S)-(-)-Cycloserine]	-0.455	-0.138	-0.147	-0.221	-0.457	-0.283
COc1ccc2c(c1)c(CC(=O)O)c(C)n2C(=O)c1ccc(Cl)cc1 [Indomethacin]	-0.426	0.408	-0.694	-0.518	-0.524	-0.49
O=C1C(O)=C(O)C(=O)C(O)=C1O [Tetrahydroxy-1,4-quinone monohydrate]	-0.376	0.48	-0.203	-0.164	-0.404	-0.442
NS(=O)(=O)c1cc2c(cc1Cl)N=CNS2(=O)=O [Chlorothiazide]	-0.508	-0.375	-0.521	-0.988	-0.472	-0.537
CC1(C)O[C@@H]2C[C@H]3[C@@H]4CCC5=CC(=O)CC[C@]5(C)[C@@]4(F)[C@@H](O)C[C@]3(C)[C@]2(C(=O)CCl)O1 [Halcinonide]	-0.266	-0.708	-0.0733	0.0912	-0.203	-0.18
COc1ccc(C2CNC(=O)C2)cc1OC1CCCC1 (centres undefined) [Rolipram]	-0.493	-0.432	-0.586	-0.445	-0.453	-0.525
CC(=O)OCC1=C(C(=O)O)N2C(=O)[C@@H](NC(=O)Cc3cccs3)[C@H]2SC1 [Cephalothin sodium salt]	-0.468	-0.884	-0.46	-0.115	-0.456	-0.652
CCOC(=O)/C=C(C)/C=C/C=C(C)/C=C/c1c(C)cc(OC)c(C)c1C [Etretinate]	-0.297	0.358	0.197	-0.112	-0.399	-0.321
O=c1n(CCCN2CCN(c3cccc(Cl)c3)CC2)nc2ccccn12 [Trazodone hydrochloride]	0.505	2.35	0.713	1.12	0.872	1.04
CCN(CC)CCOC(=O)C(Cc1cccc2ccccc12)CC1CCCO1 (centres undefined) [Nafronyl oxalate]	1.69	2.05	1.62	0.888	1.25	1.15
Cc1ccc(C)c(OCCCC(C)(C)C(=O)O)c1 [Gemfibrozil]	-0.639	-0.782	-0.695	-0.706	-0.635	-0.699
O=C(O)CCC(=O)Nc1ccc(S(=O)(=O)Nc2nccs2)cc1 [Succinylsulfathiazole]	-0.428	-0.709	-0.288	-0.818	-0.463	-0.508
